These results are taken from publication PMC7862700, “An all-to-all approach to the identification of sequence-specific readers for epigenetic DNA modifications on cytosine”.

Holding throughout (assay): DAPPL (digital affinity profiling via proximity ligation, sequencing); 10 mM Tris-HCl pH 7.5, 50 mM NaCl, 1 mM DTT, 4% glycerol, room temperature, 30 min; GST-TFs on glutathione beads, 16-mer random dsDNA library, 0.1% formaldehyde crosslink after washing; high values mean tight binding
Experiment [1] has as its target T1, FEV (Homo sapiens, UniProt Q99581 1-238).
T1 sequence: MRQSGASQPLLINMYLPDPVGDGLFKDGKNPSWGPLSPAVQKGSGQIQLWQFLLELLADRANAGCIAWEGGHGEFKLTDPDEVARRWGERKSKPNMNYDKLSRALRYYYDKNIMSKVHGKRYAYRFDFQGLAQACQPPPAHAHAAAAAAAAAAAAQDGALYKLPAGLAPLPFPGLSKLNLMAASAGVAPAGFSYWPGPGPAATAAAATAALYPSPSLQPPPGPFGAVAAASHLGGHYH
The note with it: protein: recombinant; tags: N-terminal GST; dsDNA, one strand shown. A digest of the protocol:
(§1)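 Pools of DNA-barcoded human transcription factors, expressed in yeast as GST fusions on glutathione beads and combined with a tag-only sample, were incubated with 200 nmole of a 16-mer random double-stranded DNA library. Incubation took 30 min at room temperature in Tris/NaCl/DTT/glycerol buffer and was followed by washing, 0.1% formaldehyde crosslinking, proximity ligation (BsaI/T4 ligase, 1 h, 37 °C), PCR amplification and sequencing on an Illumina NextSeq500. Binding signal is the ratio of a hexamer's read frequency for a factor to its frequency for the tag-only sample.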

Experiment [2] deals with ETV5 (Homo sapiens, UniProt P41161 1-510). The note with it: protein: recombinant; tags: N-terminal GST; dsDNA, one strand shown. Put shortly:
as §1

In experiment [3] the target is HSF1 (Homo sapiens, UniProt Q00613 1-529). The note with it: protein: recombinant; tags: N-terminal GST; chain copies: 3; dsDNA, one strand shown. A digest of the protocol: as §1
For experiment [4], the target named is T2, SPIC (Homo sapiens, UniProt Q8N5J4 1-248).
T2 sequence: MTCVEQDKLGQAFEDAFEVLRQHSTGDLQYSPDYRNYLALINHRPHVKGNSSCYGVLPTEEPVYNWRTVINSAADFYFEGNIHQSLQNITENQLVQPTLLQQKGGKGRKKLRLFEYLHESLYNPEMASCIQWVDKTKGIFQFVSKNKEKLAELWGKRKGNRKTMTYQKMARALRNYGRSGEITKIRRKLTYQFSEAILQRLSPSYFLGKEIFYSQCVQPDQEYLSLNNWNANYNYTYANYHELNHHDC
The settings on record: protein: recombinant; tags: N-terminal GST; dsDNA, one strand shown. A digest of the protocol: as §1

Experiment [5] has as its target ELF4 (Homo sapiens, UniProt Q99607 1-663). The settings on record: protein: recombinant; tags: N-terminal GST; dsDNA, one strand shown. Put shortly: as §1
For experiment [6], the target named is T3, ELK4 (Homo sapiens, UniProt P28324-2 1-405).
T3 sequence: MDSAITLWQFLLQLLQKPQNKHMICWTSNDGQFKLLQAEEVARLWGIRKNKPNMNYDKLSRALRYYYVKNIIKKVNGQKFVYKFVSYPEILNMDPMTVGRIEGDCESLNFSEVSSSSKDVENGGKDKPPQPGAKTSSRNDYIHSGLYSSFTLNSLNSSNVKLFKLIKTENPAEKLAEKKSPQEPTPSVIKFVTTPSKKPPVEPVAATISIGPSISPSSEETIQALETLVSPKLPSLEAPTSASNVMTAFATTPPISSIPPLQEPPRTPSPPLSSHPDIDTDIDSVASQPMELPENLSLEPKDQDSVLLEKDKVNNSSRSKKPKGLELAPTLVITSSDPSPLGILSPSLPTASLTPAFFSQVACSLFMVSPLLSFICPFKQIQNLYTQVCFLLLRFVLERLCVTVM
The settings on record: protein: recombinant; tags: N-terminal GST; dsDNA, one strand shown. Put shortly:
as §1

In experiment [7] the target is T4, ETV2 (Homo sapiens, UniProt O00321 1-342).
T4 sequence: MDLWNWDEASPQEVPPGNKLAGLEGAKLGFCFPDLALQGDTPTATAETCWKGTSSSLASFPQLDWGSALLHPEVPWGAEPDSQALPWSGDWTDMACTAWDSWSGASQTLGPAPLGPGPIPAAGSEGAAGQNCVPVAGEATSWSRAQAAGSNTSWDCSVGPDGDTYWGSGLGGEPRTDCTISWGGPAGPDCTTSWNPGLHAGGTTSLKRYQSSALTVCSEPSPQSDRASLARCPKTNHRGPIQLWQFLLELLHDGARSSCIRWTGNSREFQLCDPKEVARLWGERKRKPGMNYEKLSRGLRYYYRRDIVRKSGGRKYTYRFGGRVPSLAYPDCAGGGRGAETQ
The settings on record: protein: recombinant; tags: N-terminal GST; dsDNA, one strand shown. A digest of the protocol:
as §1

Experiment [8] concerns the target T5, ELF3 (Homo sapiens, UniProt P78545 1-371).
T5 sequence: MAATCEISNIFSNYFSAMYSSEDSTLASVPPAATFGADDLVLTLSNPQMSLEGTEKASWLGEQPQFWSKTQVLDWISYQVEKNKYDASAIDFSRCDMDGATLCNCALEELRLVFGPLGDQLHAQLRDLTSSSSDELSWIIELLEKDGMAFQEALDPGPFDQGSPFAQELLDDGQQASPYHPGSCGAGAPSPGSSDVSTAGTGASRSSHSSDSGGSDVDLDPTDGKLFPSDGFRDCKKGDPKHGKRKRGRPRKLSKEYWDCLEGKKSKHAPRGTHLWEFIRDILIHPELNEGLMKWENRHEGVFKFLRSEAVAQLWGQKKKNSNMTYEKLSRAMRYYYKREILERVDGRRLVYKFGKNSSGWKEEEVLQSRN
The note with it: protein: recombinant; tags: N-terminal GST; dsDNA, one strand shown. A digest of the protocol: as §1

Experiment [9] deals with CRX (Homo sapiens, UniProt O43186 1-299). The settings on record: protein: recombinant; tags: N-terminal GST; dsDNA, one strand shown. Put shortly:
as §1

Experiment [10] has as its target ETV1 (Homo sapiens, UniProt P50549 1-477). The note with it: protein: recombinant; tags: N-terminal GST; dsDNA, one strand shown. Put shortly:
as §1

Experiment [11] concerns the target T6, ERF (Homo sapiens, UniProt P50548 1-548).
T6 sequence: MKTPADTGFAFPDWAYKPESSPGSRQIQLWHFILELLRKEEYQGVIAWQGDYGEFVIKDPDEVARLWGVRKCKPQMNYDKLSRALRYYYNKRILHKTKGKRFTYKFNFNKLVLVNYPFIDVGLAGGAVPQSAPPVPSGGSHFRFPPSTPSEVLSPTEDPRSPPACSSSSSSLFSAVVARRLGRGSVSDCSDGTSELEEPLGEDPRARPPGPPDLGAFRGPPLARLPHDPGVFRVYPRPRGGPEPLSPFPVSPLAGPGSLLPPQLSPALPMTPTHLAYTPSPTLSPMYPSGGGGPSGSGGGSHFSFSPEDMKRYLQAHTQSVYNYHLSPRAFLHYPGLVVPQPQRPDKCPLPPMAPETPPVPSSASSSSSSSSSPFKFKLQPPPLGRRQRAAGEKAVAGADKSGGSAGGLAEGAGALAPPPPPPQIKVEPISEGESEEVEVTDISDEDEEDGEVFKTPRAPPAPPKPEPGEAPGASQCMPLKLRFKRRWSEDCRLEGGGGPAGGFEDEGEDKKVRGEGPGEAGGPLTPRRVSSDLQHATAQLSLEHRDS
The settings on record: protein: recombinant; tags: N-terminal GST; dsDNA, one strand shown. Put shortly:
as §1

The target in experiment [12] is T7, ETV3L (Homo sapiens, UniProt Q6ZN32 1-361).
T7 sequence: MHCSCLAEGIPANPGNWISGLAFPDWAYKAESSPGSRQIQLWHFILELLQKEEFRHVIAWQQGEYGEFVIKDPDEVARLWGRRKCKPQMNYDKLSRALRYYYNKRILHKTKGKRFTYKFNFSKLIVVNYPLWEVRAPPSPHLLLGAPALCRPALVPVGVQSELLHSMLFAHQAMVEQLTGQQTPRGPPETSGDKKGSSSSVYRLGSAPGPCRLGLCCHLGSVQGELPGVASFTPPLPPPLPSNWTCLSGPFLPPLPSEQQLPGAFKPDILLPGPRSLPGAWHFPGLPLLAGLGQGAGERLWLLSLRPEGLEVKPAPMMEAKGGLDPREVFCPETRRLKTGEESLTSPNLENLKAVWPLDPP
The note with it: protein: recombinant; tags: N-terminal GST; dsDNA, one strand shown. Put shortly: as §1

Experiment [13] deals with T8, ETS2 (Homo sapiens, UniProt P15036 1-469).
T8 sequence: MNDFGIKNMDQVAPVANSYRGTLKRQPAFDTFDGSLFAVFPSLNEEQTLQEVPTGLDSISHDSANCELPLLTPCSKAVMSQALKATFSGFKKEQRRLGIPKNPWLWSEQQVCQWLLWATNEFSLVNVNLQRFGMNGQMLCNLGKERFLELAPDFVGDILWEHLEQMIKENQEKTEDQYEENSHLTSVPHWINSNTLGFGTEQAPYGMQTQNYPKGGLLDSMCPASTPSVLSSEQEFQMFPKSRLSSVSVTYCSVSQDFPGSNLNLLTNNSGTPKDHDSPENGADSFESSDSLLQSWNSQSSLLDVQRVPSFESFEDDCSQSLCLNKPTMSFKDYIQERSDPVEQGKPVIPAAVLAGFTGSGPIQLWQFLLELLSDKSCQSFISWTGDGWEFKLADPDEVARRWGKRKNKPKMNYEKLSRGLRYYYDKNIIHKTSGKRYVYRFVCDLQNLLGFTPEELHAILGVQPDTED
The settings on record: protein: recombinant; tags: N-terminal GST; dsDNA, one strand shown. Put shortly:
as §1

Experiment [14] has as its target T9, SPDEF (Homo sapiens, UniProt O95238 1-335).
T9 sequence: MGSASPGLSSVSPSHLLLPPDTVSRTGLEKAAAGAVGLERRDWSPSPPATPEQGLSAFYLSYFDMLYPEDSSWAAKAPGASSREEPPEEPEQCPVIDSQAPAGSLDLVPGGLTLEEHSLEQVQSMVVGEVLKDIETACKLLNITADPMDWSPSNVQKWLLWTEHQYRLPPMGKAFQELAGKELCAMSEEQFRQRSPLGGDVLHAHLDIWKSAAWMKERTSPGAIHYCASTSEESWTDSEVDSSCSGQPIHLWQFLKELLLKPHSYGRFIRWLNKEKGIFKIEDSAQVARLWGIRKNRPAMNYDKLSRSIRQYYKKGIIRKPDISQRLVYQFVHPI
The note with it: protein: recombinant; tags: N-terminal GST; dsDNA, one strand shown. A digest of the protocol:
as §1

Experiment [15] has as its target T10, ETV7 (Homo sapiens, UniProt Q9Y603 1-341).
T10 sequence: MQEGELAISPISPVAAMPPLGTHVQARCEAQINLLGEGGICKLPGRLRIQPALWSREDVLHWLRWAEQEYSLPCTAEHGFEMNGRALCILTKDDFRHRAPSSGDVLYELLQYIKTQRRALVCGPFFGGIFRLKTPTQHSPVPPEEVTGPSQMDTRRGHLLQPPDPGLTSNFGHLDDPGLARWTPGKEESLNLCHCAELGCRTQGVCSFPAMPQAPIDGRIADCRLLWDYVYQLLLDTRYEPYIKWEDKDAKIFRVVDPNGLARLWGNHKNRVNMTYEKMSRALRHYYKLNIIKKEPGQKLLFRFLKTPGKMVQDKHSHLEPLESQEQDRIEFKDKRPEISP
The note with it: protein: recombinant; tags: N-terminal GST; dsDNA, one strand shown. Put shortly: as §1

Experiment [16] addresses T11, ELF5 (Homo sapiens, UniProt Q9UKW6-2 1-255).
T11 sequence: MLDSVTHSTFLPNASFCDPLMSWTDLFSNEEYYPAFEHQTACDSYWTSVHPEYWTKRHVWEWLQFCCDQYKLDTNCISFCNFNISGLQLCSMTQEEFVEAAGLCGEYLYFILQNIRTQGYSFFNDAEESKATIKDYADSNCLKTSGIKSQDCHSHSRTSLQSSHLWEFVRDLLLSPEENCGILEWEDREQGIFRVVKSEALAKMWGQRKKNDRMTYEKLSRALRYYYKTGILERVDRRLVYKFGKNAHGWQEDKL
The settings on record: protein: recombinant; tags: N-terminal GST; dsDNA, one strand shown. Put shortly:
as §1

In experiment [17] the target is T12, ETV3 (Homo sapiens, UniProt P41162-2 1-143).
T12 sequence: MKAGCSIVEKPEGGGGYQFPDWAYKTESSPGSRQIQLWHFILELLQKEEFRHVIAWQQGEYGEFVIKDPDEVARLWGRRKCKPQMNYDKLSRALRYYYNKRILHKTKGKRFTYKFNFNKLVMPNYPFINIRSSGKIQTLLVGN
The note with it: protein: recombinant; tags: N-terminal GST; dsDNA, one strand shown. A digest of the protocol:
as §1

The target in experiment [18] is ETV6 (Homo sapiens, UniProt P41212 1-452). The settings on record: protein: recombinant; tags: N-terminal GST; dsDNA, one strand shown. A digest of the protocol:
as §1

HSF1, sequence (Q00613 whole entry): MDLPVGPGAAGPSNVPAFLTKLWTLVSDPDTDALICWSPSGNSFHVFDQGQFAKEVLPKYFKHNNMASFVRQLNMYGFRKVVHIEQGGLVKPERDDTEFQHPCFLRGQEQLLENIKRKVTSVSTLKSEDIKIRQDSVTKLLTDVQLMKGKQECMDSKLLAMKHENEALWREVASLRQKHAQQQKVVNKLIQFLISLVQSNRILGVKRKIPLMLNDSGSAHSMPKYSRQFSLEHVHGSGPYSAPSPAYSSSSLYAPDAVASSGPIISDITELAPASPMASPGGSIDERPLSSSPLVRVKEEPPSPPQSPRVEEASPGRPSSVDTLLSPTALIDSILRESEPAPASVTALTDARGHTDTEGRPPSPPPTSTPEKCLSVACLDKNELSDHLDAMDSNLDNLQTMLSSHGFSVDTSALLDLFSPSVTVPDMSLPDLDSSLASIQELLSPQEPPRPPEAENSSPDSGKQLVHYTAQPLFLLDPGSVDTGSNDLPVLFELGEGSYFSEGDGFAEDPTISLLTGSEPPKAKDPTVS
ETV1, sequence (P50549 whole entry): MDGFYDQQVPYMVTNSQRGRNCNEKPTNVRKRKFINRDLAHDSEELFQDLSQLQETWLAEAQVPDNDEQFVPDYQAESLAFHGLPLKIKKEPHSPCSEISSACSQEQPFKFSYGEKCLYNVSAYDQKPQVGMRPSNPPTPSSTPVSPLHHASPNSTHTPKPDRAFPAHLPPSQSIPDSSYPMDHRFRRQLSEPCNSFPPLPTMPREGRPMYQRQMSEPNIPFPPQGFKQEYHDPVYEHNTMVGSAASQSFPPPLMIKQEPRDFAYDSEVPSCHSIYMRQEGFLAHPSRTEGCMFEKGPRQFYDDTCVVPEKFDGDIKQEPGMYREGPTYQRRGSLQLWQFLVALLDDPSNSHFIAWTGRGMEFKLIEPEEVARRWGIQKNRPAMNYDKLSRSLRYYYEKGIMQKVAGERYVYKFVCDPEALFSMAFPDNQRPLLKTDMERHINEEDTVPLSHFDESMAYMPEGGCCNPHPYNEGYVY
ETV6, sequence (P41212 whole entry): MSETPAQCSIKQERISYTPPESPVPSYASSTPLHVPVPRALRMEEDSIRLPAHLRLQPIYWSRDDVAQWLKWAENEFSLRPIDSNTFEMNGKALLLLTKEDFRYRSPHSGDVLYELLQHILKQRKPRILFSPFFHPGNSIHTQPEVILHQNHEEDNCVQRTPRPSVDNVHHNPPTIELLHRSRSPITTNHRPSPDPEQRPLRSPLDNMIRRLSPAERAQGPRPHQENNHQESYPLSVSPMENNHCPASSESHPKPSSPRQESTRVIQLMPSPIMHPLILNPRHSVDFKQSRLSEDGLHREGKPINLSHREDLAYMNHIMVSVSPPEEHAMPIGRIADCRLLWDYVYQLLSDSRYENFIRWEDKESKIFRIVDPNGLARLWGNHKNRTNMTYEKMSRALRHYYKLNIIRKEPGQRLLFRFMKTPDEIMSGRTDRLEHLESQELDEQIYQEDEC
ETV5, sequence (P41161 whole entry): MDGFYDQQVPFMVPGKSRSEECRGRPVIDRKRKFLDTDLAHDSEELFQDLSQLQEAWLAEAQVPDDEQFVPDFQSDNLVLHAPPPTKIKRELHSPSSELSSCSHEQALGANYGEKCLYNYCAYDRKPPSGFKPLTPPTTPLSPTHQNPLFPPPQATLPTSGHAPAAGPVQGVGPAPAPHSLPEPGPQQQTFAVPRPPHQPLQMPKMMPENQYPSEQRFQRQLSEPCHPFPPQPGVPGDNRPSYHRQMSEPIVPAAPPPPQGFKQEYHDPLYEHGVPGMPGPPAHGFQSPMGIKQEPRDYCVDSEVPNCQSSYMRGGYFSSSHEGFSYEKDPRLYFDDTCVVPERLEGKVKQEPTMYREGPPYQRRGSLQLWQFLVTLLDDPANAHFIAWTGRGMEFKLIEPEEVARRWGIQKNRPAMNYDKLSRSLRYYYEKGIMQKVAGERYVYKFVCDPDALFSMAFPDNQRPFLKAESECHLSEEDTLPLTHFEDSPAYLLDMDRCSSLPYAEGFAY
ELF4, sequence (Q99607 whole entry): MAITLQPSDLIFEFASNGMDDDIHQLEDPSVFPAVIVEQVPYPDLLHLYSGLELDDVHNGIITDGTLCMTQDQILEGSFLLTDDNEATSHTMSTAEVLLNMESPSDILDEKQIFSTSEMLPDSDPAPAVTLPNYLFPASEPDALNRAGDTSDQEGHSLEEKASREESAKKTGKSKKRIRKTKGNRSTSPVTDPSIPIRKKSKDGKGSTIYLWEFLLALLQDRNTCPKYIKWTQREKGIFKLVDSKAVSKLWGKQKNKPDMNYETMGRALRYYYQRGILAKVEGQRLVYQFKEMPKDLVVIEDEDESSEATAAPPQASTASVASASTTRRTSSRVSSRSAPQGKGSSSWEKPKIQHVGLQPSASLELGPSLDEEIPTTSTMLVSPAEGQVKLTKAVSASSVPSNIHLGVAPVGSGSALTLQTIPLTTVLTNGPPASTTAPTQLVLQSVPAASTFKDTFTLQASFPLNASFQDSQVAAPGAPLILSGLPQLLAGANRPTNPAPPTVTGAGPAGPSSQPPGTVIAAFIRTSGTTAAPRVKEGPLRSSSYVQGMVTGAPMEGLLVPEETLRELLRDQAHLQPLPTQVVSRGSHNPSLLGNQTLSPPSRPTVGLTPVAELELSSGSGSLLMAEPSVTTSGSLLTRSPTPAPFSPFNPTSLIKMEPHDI
CRX, sequence (O43186 whole entry): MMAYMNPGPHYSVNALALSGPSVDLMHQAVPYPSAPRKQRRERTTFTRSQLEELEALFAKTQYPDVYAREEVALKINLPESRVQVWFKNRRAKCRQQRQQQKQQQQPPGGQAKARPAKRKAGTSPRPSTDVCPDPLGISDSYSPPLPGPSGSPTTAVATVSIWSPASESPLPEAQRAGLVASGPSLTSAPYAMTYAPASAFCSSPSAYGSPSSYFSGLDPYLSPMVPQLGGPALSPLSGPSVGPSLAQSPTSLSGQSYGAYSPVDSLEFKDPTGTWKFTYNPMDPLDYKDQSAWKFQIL

As to TGCGAT, the binding signal in [1] was 1.08 fold enrichment (6-mer frequency, TF over GST control); in [2] it was 1.1 fold enrichment (6-mer frequency, TF over GST control); in experiment [3] it was 1.23 fold enrichment (6-mer frequency, TF over GST control); in experiment [4], 1.3 fold enrichment (6-mer frequency, TF over GST control); in experiment [5], 1.2 fold enrichment (6-mer frequency, TF over GST control); in [6], 1.2 fold enrichment (6-mer frequency, TF over GST control). In addition, the binding signal in experiment [7] was 1.17 fold enrichment (6-mer frequency, TF over GST control); in [8], 1.03 fold enrichment (6-mer frequency, TF over GST control); in experiment [9], 1.43 fold enrichment (6-mer frequency, TF over GST control); in [10], 1.06 fold enrichment (6-mer frequency, TF over GST control); in experiment [11], 1.24 fold enrichment (6-mer frequency, TF over GST control); in [12], 1.27 fold enrichment (6-mer frequency, TF over GST control). Also, the binding signal was 1.14 fold enrichment (6-mer frequency, TF over GST control) in [13]; 1.15 fold enrichment (6-mer frequency, TF over GST control) in [14]; 1.23 fold enrichment (6-mer frequency, TF over GST control) in experiment [15]; 1.11 fold enrichment (6-mer frequency, TF over GST control) in experiment [16]; 1.23 fold enrichment (6-mer frequency, TF over GST control) in experiment [17]; 1.16 fold enrichment (6-mer frequency, TF over GST control) in experiment [18].
